Assay outcomes (PubChem BioAssay)
Shown are actives, neighbours in structure and some others; about 19% of the full set was active somewhere.
DT40 TDP1 CPT: DT40-hTDP1 cell growth loss with CPT. chicken DT40 Tdp1-/-;hTDP1 cells + 20 nM CPT, ATP luminescence, 48 h. Potency, µM (top dose mostly 46.2 µM), for inactives: at the highest dose activity change, negative = growth inhibition, most hits filed as inhibitors. 420,000 tested, 12% active. AID 686979; note: potency is the fitted concentration of half-maximal effect; nearly all actives have a fitted effect of over 55% in size
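Chicken DT40 Tdp1-/- cells complemented with human TDP1, 400 cells/well, exposed to compounds plus 20 nM camptothecin for at least 48 h at 37 C; viability read as ATP content by CellTiter-Glo luminescence.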
DT40 TDP1 no CPT: qHTS for Inhibitors of human tyrosyl-DNA phosphodiesterase 1 (TDP1): qHTS in cells in absence of CPT; 420,000 tested, 15% active; DT40 Tdp1-/- hTDP1 cells, no CPT, ATP luminescence, 48 h; Potency, µM (series often up to 46.2 µM), for the others: top-dose activity change, negative = growth inhibition, usual class: inhibitors; AID 686978, 2013; note: potency is the fitted concentration of half-maximal effect; nearly all actives have a fitted effect of over 55% in size
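Compound effects on proliferation are scored in DT40 Tdp1-/-;hTDP1 cells in the absence of CPT. ATP levels (CellTiter-Glo luminescence) are recorded after a ≥48 hr, 37 °C incubation.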
HT1080-NT tox: kills 2HG-producing HT-1080-NT fibrosarcoma cells; 360,000 tested, 1.6% active; HT-1080-NT fibrosarcoma viability, CellTiter-Glo ATP luminescence, 48 h; Potency, µM (series often up to 46.1 µM), for the others: top-dose activity, negative = less viability, hits mostly cytotoxic; AID 686970;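 note: NT is the 2HG producing partner of a matched IDH1 knockdown line; potency is the fitted concentration of half-maximal effect; 0% = DMSO-treated cells and -100% = media-only wells without cells; nearly all actives have a fitted effect of over 55% in size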
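Compounds were tested in concentration-response format on HT-1080-NT cells for 48 hours at 37 degrees C. Cell viability came from CellTiter-Glo luminescence; curves were classified by r2, response magnitude and activity.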
HT1080 IDH1KD tx: HT-1080 IDH1 knockdown cell toxicity (counter line) | 360,000 tested, 2% active | Potency, µM (series often up to 46.1 µM), without a hit: at the highest dose activity, negative = toxicity, usual class: cytotoxic | AID 686971 | HT-1080 IDH1 knockdown viability, ATP luminescence, 48 h;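 note: potency is the fitted concentration of half-maximal effect; 0% = DMSO wells and -100% = cell-free medium wells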
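Viability of IDH1-knockdown HT-1080 fibrosarcoma cells was assessed by CellTiter-Glo after 48 h at 37 °C with titrated compound; concentration-effect curves were classified by fit quality and response size.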
IL-1B inflam inh: inhibitors of inflammasome signaling (IL-1 beta secretion). activity change, % at 57.5 µM. AID 743279. THP-1 LPS/ATP IL-1B secretion, AlphaLISA, 16 h; hits give low values. 360,000 tested, 4.7% active; in the data active = activity change below about -50%; inconclusive = mostly about -30% to -49%
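THP-1 cells pretreated 1 hr with compounds (up to 57.5 uM final), then stimulated with LPS (250 ng/mL final) plus ATP (1.25 mM final); secreted IL-1B measured by AlphaLISA after 16 hr, decreased signal indicating inhibition.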
* hit, by the source's call; i = inactive; ? = inconclusive; / = not tested or not shown; [ ] = remark or other dose. Unless noted, calls come from the whole dose curve; as a rule, active = well fitted curve in the direction sought with a large enough effect; inconclusive = small, poorly fitted or top-dose-only effect, or another doubt; inactive = no such curve, though single readings can be large; an effect the other way counts as inactive or inconclusive. Unless noted, % is set by controls: 0 for no effect and ±100 for the full control effect.

SMILES	DT40 TDP1 CPT	DT40 TDP1 no CPT	HT1080-NT tox	HT1080 IDH1KD tx	IL-1B inflam inh
Cn1ncc2c(Nc3ccccc3Cl)nc(Cl)nc21	-2.5%	-19.5%	-10.7%	-14.0%	54.2
CC(=O)Nc1c(-c2ccccc2)nc2cc(C)ccn12	3.0%	2.4%	5.1%	14.7%	7.5
O=C(Cn1cnc2ccccc2c1=O)Nc1ccccc1N1CCOCC1	2.4%	1.6%	3.5%	11.3%	4.0
Cc1c(C(=O)NCc2ccc(F)cc2)sc2nc3n(c(=O)c12)CCC3	-11.7%	-17.0%	/	/	/
CC1(C(=O)Nc2ccc3c(c2)OCO3)Cc2c(-c3ccc4c(c3)OCO4)ccnc2O1 (stereo unspecified)	1.84µM*	2.31µM*	?	2.06µM*	81.6
O=C(NCC1CCN(Cc2ccccc2F)CC1)Nc1cc(F)ccc1F	-21.9%	16.3%	-0.4%	-13.1%	-24.3
CN(C)c1ccc(/C=N/OC(=O)Nc2ccccc2Cl)cc1	8.2µM*	14.6µM*	0.0%	-5.9%	-17.7
COc1cccc(C(NC(C)=O)c2nc(-c3cccnc3)cs2)c1 (stereo unspecified)	-20.6%	-27.0%	1.0%	8.7%	-1.1
Cc1cccc(CNC(=O)c2c3n(c(C)cc2=O)-c2ccccc2SC(c2sccc2C)C3)n1 (stereo unspecified)	-4.8%[9.04 µM]	-13.5%	/	/	/
Cc1ccc(C2c3c(-c4ccccc4O)n[nH]c3C(=O)N2CCCO)cc1 (stereo unspecified)	18.4µM*	29.1µM*	/	/	/
CCSc1nc2ccc(OC)cc2cc1C#N	8.6%	-10.6%	6.0%	9.7%	-1.4
O=C(/C=C/c1ccc(F)cc1)c1ccccc1Br	?	16.4µM*	-18.4%	?	?
CC(C)(C)C(=O)N1CCN(c2ncnc3scc(-c4ccccc4)c23)CC1	?	?	-22.6%	?	-56.0*
Cc1ccc(Cl)cc1N1CCN(C(=O)c2ccc3nc(N4CCC(C)CC4)sc3c2)CC1	20.6µM*	20.6µM*	/	/	/
CCCN(C(=O)c1cc(S(=O)(=O)N2CCc3ccccc32)cn1C)c1ccc(OCC)cc1	?	20.6µM*	/	/	/
COc1ccccc1N1CCN(c2ccc(=O)n(CC(=O)O)n2)CC1	2.9%	-15.9%	/	/	/
COc1cc2nc(NCCCN3CCN(C)CC3)n3nc(-c4ccccc4)nc3c2cc1OC	?	?	16.4µM*	?	-110.2*
Cc1cc(C(=O)NC(C)CCC(C)C)c2ccccc2n1 (stereo unspecified)	-2.8%	7.6%	0.0%	-11.0%	18.8
CCCNC(=O)COC(=O)c1cccnc1Nc1ccccc1F	-27.5%	16.4µM*	-0.8%	-1.6%	-9.4
O=C(Nc1cccc([N+](=O)[O-])c1)N1CCN(c2ccccc2)CC1	-17.4%	?	1.3%	-3.9%	-22.9
Cc1ccccc1-n1c(SCc2csc(Nc3ccccc3)n2)nnc1-c1cccnc1	11.6µM*	13µM*	0.4%	-11.1%	-23.4
COc1ccc(S(=O)(=O)N2CCCC2)c2ccccc12	-29.5%	-20.3%	-0.3%	-7.9%	-2.3
COCCN1CN(S(=O)(=O)c2ccccc2)c2nc3ccccc3nc21	-15.8%	-26.5%	-10.7%	-9.4%	-6.2
COc1ccc(C(=O)Nc2c(N)nc(SCC(=O)NCC3CCCO3)[nH]c2=O)cc1OC (stereo unspecified)	-0.5%	-2.8%	8.3%	1.9%	i
